# Measured values reported in PubChem BioAssay AID652126 (The Scripps Research Institute Molecular Screening Center, 2013).
# The whole screen tested about 370,000 compounds, of which about 3,700 (1%) were called active.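 How the source made its calls: active means activation above the mean over all tested compounds plus 3 SD (cut at about 0.9% in these data); inactive means the rest.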 The sample as a whole holds a higher share of actives than the screen did.
# System: Nuclear hormone receptor DAF-12 (Strongyloides stercoralis)
# Assay: ssDAF-12 driven luciferase reporter activation – cell-based, luminescence, HEK293, GRIP1 co-expression, lit1-tk-luc, primary screen (AID 652126);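 further: 0% = DMSO-only wells and 100% = 3 µM delta7-dafachronic acid wells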
# Conditions: HEK293 ssDAF-12/GRIP1 lit1-tk-luc reporter, at 6.8 µM, active compounds read high, % of 3 µM dafachronic acid response
row,Structure (SMILES),activation
1,CN(Cc1ccc(F)cc1)C(=O)COc1ccc2ccccc2c1,-0.45% (inactive)
2,COc1ccc(-n2c(COc3ccc(C)cc3)nnc2SCC(=O)Nc2ccc(Oc3ccccc3)cc2)cc1,-1.71% (inactive)
3,CCOC(=O)c1ccn(S(=O)(=O)c2ccc(C)cc2)c1-c1ccccc1,-1.27% (inactive)
4,COC(=O)[C@]12C[C@H](CC(=O)N3CCN(C(=O)C4CC4)CC3)C(=O)N(CCC3=CCCCC3)C1=C[C@H](C(C)C)O[C@@H]2C1CC1,-1.07% (inactive)
5,Cc1cc(NC(=O)CSCC(=O)NC(C)c2ccccc2)no1 (centres undefined),-1.09% (inactive)
6,COc1ccccc1C(=O)CSc1nnc(-c2ccccn2)n1-c1ccccc1,-1.43% (inactive)
7,Cn1c(=O)c(C(=O)Nc2ncccn2)c(O)c2ccccc21,2.21% (active)
8,COC(=O)C[C@@H]1C=C[C@@H](NS(=O)(=O)c2cccc(OC)c2)[C@@H](CO)O1,-0.52% (inactive)
9,Cc1ccc(NC(=O)N2CCC(O)(c3cccnc3)CC2)cc1,-1.43% (inactive)
10,Cc1ccccc1NC(=O)C1CCN(c2ncccn2)CC1,0.24% (inactive)
11,O=C(C1CCN(S(=O)(=O)c2ccccc2)CC1)N1CCN(C2CCCCC2)CC1,-1.32% (inactive)
12,Cc1ccc(-n2c(SCC(=O)Nc3ccc(S(=O)(=O)Nc4nccs4)cc3)nnc2-c2cccnc2)cc1,-1.03% (inactive)
13,Clc1ccc(-n2c(SC/C=C/c3ccccc3)nnc2-c2ccco2)cc1,-1.68% (inactive)
14,O=C(Cn1cnc([N+](=O)[O-])n1)NCCc1ccccc1,-1.02% (inactive)
15,O=C(Nc1ccc(Br)cc1)OCCN1C(=O)CCC12CCC(c1ccccc1)CC2 (centres undefined),-0.35% (inactive)
16,O=C(NCC1COc2ccccc2O1)c1ccc(NC(=O)c2cc(F)ccc2F)cc1 (centres undefined),-0.55% (inactive)
17,COc1ccc(C2c3[nH]c4ccccc4c3CCN2CCCn2cccn2)cc1C (centres undefined),0.43% (inactive)
18,O=C(N/N=C/c1sc(N2CCCCC2)nc1-c1cccs1)c1cccnc1,-1.2% (inactive)
19,C=CCNc1nc(Nc2ccc(Cl)cc2)nc(OC)n1,-0.26% (inactive)
20,C[C@H]1CCC/C=C/C(=O)c2c(O)cc(O)cc2CC(=O)O1,-1.77% (inactive)

row,Structure (SMILES),activation
1,Nc1nc2c(Br)ccc(Br)c2cc1C(=O)NCCc1ccccc1,-1.14% (inactive)
2,CCOc1ccc(NC(=O)c2ccc(NC(=O)CN3C(=O)C(=O)N(CC(C)C)C3=O)cc2)cc1,-0.14% (inactive)
3,COc1ccc(C)cc1S(=O)(=O)NCCc1ccccc1,-0.72% (inactive)
4,COC(=O)C1=CO[C@@H](O[C@@H]2O[C@H](CO)[C@@H](O)[C@H](O)[C@H]2O)C2C1C[C@H](O)[C@@H]2C (some centres undefined),-1.3% (inactive)
5,Cc1cnc(NC(=O)c2ccc(Cl)nc2)s1,1.34% (active)
6,Cc1cccc(-n2nc3c(c2NC(=O)c2cc4ccccc4o2)CS(=O)(=O)C3)c1,-0.31% (inactive)
7,O=C(O/N=C(/c1ccccc1)c1ccncc1)c1ccccc1[N+](=O)[O-],-0.74% (inactive)
8,CNC(=O)COc1ccc(S(=O)(=O)Nc2ccccc2)cc1,-0.41% (inactive)
9,Cc1ccnc(Nc2nc3ccccc3s2)n1,1.25% (active)
10,CNc1nc(Nc2ccc(C)c(Cl)c2)nc(N)c1[N+](=O)[O-],2.25% (active)
11,O=C(Nc1cc(F)cc(F)c1)OC1CCC12CCC(c1ccccc1)CC2 (centres undefined),-1.11% (inactive)
12,Cc1ccc(C(=O)NNc2ncnc3ccccc23)cc1,1.85% (active)
13,O=C(c1ccccc1)c1ccc(-c2ccccc2C(=O)NC2CCCCN(Cc3ccc(Cl)cc3)C2=O)cc1 (centres undefined),-0.93% (inactive)
14,CCc1ccc(NC(=O)CC2C(=O)NCCN2C(=S)Nc2ccccc2)cc1 (centres undefined),-1.42% (inactive)
15,Cc1ccc2nc(-c3ccccc3)c(CC3CCCCC3)n2c1,1.3% (active)
16,COc1ccc(C(=O)NCc2ccccc2C)cc1S(=O)(=O)NC1CCCC1,0.92% (active)
17,COC(=O)[C@H](C(C)C)N(CCCc1cn(Cc2ccccc2)nn1)S(=O)(=O)c1ccc(F)cc1Br,-2.17% (inactive)
18,COCCNS(=O)(=O)c1cc(Br)ccc1OC,-1.56% (inactive)
19,O=S(=O)(c1ccccc1)N1CCC(c2nc3ccccc3o2)CC1,-1.57% (inactive)
20,O=C(CSc1nnc(-c2cccc(Cl)c2)n1Cc1ccco1)Nc1ccc(OCc2ccccc2)cc1,-1.14% (inactive)

row,Structure (SMILES),activation
1,COc1ccccc1Cc1c(-c2ccc(F)cc2)nc2ccc(C)cn12,0.07% (inactive)
2,CN(Cc1c(F)cccc1Cl)C(=O)CNC(=O)c1ccc2c(c1)OCO2,-0.2% (inactive)
3,COC(=O)c1sccc1NC(=O)CCC1CCCC1,-0.73% (inactive)
4,CC(OC(=O)c1cc2ccccc2o1)C(=O)Nc1ccc(N2CCOCC2)cc1 (centres undefined),-1.36% (inactive)
5,CN(CC#CCC(c1ccccc1)c1ccccc1)C(C)(C)C,1.07% (active)
6,Cc1cccc(C(=O)Nc2c(-c3ccc(F)cc3)nc3ncccn23)c1,-1.19% (inactive)
7,CC(=O)Nc1nc2ncccn2c1-c1ccc(C(F)(F)F)cc1,-0.67% (inactive)
8,c1ccc(-c2csc(N3CCc4ccccc4C3)n2)cc1,0.8% (inactive)
9,O=C(CSc1nnc(COc2ccccc2)n1-c1ccc(Cl)cc1)Nc1ccc2c(c1)OCO2,-0.91% (inactive)
10,CCOc1cc(C)c(S(=O)(=O)NCc2ccccn2)cc1C,0.98% (active)
11,CC(C)(C)NC(=O)C(c1cccnc1)N(C(=O)c1cnco1)c1ccc(C(C)(C)C)cc1 (centres undefined),-2.05% (inactive)
12,Cc1ccc(-c2nc(C3CCCN(S(=O)(=O)c4ccc(Br)s4)C3)no2)cc1 (centres undefined),-1.49% (inactive)
13,CC(C)Cc1cc(C(=O)NCCc2ccccc2)no1,1.34% (active)
14,CC(NC(=O)c1ccccc1C(=O)O)c1ccc(-n2ccnc2)cc1 (centres undefined),0.93% (active)
15,C=CCN1[C@H](CC(C)C)COc2cccc(N3CCCC3)c2S1(=O)=O,-1.93% (inactive)
16,NS(=O)(=O)c1ccc2nc(NC(=O)CS(=O)(=O)c3ccc(F)cc3)sc2c1,1.3% (active)
17,Cc1ccc(S(=O)(=O)/N=C2\C=C(NS(=O)(=O)c3ccc(C)cc3)C(=O)c3ccccc32)cc1,-0.8% (inactive)
18,COc1ccc(C)cc1S(=O)(=O)NC1CCCCC1,-0.84% (inactive)
19,Cc1nc2ccc(C(=O)N3CCSCC3)cc2s1,-1.17% (inactive)
